# Key:
# Format in all cases: functional
# Plasmodium falciparum [1] = test: GSK_TCMDC: Inhibition of Plasmodium falciparum 3D7 in whole red blood cells, using parasite LDH activity as an index of growth. Test compounds present at 2uM
# Plasmodium falciparum [2] = test: GSK_TCMDC: Inhibition of Plasmodium falciparum Dd2 in whole red blood cells, using parasite LDH activity as an index of growth. Test compounds present at 2uM
# HepG2 = test: GSK_TCMDC: Percent inhibition of human HepG2 cell line. Test compounds present at 10uM.
SMILES,Inhibition (Plasmodium falciparum [1]) [%],Inhibition (Plasmodium falciparum [2]) [%],Inhibition (HepG2) [%]
O=[N+]([O-])c1cccc(Nc2cncc(-c3ccc(CO)cc3)c2)c1,85,96,16
CC(=O)c1ccc(-c2ccc(C(=O)NCCCCN3CCC(c4ccc5c(c4OCC(N)=O)CCCC5)CC3)cc2)s1,90,4,26
Cc1cc(NCCc2ccccc2)nc(NC(=N)Nc2cccc([N+](=O)[O-])c2)n1,100,100,21
CCN(CC)c1ccc(-c2nc3cc(Cl)cnc3[nH]2)cc1,85,85,16
Cc1[nH]c(C)c(-c2ccc(-c3ccc(OCC(F)(F)F)cc3)nc2)c(=O)c1Cl,94,96,3
CCCn1cnc2cc(C(=O)Nc3ccc(-c4cccc(CN(C)C)c4)cc3)ccc2c1=O,95,6,26
Cc1nc(N2CCC(C)CC2)c2c3c(sc2n1)CCCC3,93,39,13
CN(C)CCOc1ccc(/C(=C(/CCCn2ccnc2)c2ccccc2)c2ccc(O)cc2)cc1,100,99,13
CC(C)CC(NC(=O)c1cccc(OCCN2CCOCC2)c1)C(=O)NC(/C=N/NC(=O)c1ccccc1)CCc1ccccc1 (stereo not drawn),96,88,0
CCc1cc(N2CCN(c3ccccc3F)CC2)nc(SCc2ccc(C(=O)NC3CC3)o2)n1,90,94,9
CC1CN(c2ccc(C(=O)NCC3CC3)cc2NC(=O)OCc2ccccc2)CC(C)O1.O=C(O)C(F)(F)F (stereo not drawn),91,76,0

# Source: ChEMBL document CHEMBL1157539, “Thousands of chemical starting points for antimalarial lead identification” (Nature, 2010)
